The list is not random: actives were taken first. Their share in the collection is about 6.1%.
ATXN2 expr inh – Primary qHTS for Inhibitors of ATXN expression; 0.72% of 360,000 active; HEK-293 ATXN2-luciferase reporter, luminescence, 24 h; Potency, µM (titrated, usually from 57 µM), without a hit: at the top dose activity change, negative = inhibition, hits mostly inhibitors; AID 1745845, 2022; note: % is set by controls: 0 for no effect and ±100 for the full control effect; nearly all actives have a fitted effect of over 55% in size
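ATXN2-luciferase reporter cells (luciferase flanked by upstream and downstream ATXN2 gene portions) were treated 24 h at 37 °C with compounds at up to 57 uM. SteadyGlo luminescence gave expression; GF-AFC fluorescence gave viability.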
Gal4-VP16 FLuc – VP16 counterscreen qHTS for inhibitors of ROR gamma transcriptional activity | Drosophila S2 Gal4-VP16 UAS-luciferase, luminescence, 20 h | Potency, µM (titrated, usually from 53.6 µM), for the others: at the highest dose activity, negative = inhibition, most hits filed as inhibitors | 3.5% of 310,000 active | AID 2546, 2010;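 note: Gal4-VP16 expression switched on by copper sulfate through the metallothionein promoter; % is set by controls: 0 for no effect and ±100 for the full control effect; nearly all actives have a fitted effect of over 50% in size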
ATXN viability – Viability Counterscreen for Primary qHTS for Inhibitors of ATXN expression; Potency, µM (doses to about 56.7 µM), usual class: cytotoxic; S2 cells (HEK-293 line with an ATXN2-luciferase reporter) viability, CellTiter-Fluor protease fluorescence, 24 h; 0.49% of 400,000 active; note: nearly all actives have a fitted effect of over 40% in size
TGFb inhibitor – qHTS for Inhibitors of TGF-b; HepG2 CAGA-GFP TGF-b/SMAD3 reporter, GFP fluorescence, 18 h; TGF-beta stimulated, 500 pg/mL final; Potency, µM (series often up to 46.1 µM), for the others: top-dose activity, negative = inhibition, hits mostly inhibitors; 1.2% of 410,000 active; AID 588855, 2011; note: % is set by controls: 0 for no effect and ±100 for the full control effect; nearly all actives have a fitted effect of over 65% in size
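Using HEPG2 CAGA-GFP reporter cells at 1000 cells/well, we pinned test compounds, stimulated with recombinant TGF-beta (500 pg/mL final) and measured total well GFP after 18 h.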
HepG2 viability – qHTS for Inhibitors of TGF-b: Cytotox Counterscreen; HepG2 CAGA-GFP viability, ATP luminescence, 18 h; Potency, µM (doses to about 46.1 µM), inactives show at the top dose activity change, negative = cytotoxicity, usual class: cytotoxic; AID 588856, 2011; 0.76% of 410,000 active
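HepG2 CAGA-GFP cells (1000/well, DMEM with 1% FBS) received compound, then TGF-beta at 500 pg/mL final, and were incubated 18 hours at 37 degrees C. Viability was read by CellTiter-Glo luminescence. Media-only wells were set as complete cell-killing and DMSO as no toxicity.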
RORgamma inh – qHTS for inhibitors of ROR gamma transcriptional activity | Drosophila S2 Gal4-RORgamma UAS-luciferase reporter, 20 h | Potency, µM (titrated, usually from 53.6 µM), for the others: top-dose activity change, negative = inhibition, hits mostly inhibitors | 5.4% of 310,000 active | AID 2551, 2010; note: % is set by controls: 0 for no effect and ±100 for the full control effect; nearly all actives have a fitted effect of over 60% in size
Target sequence (P51450 whole entry, looked up, the tested form may be a part): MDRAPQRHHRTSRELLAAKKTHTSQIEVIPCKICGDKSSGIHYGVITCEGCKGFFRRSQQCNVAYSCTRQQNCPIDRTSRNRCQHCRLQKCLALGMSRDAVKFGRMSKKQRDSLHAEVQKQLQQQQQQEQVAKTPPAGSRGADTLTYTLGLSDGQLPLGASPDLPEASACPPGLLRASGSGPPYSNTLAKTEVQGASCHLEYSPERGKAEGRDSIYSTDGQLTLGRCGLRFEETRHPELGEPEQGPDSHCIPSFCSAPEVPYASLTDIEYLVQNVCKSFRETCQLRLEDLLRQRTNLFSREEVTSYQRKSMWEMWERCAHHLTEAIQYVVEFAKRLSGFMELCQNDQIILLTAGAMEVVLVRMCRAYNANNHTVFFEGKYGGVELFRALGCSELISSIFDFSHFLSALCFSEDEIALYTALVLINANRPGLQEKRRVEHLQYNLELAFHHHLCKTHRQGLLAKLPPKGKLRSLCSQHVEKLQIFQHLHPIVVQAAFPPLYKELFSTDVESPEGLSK
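Read-out: Photinus luciferase luminescence; inhibitors lower reporter signal. Insect Schneider cells with Gal4-ROR gamma fusion under metallothionein promoter, UAS reporter; 700 uM final copper sulfate induction, 20 hr, ambient temperature.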
* = called active by the depositor; i = inactive; ? = inconclusive; / = not tested or not shown; [ ] = dose if it differs, or a comment. Calls come from the whole dose curve; as a rule, active = well fitted curve in the direction sought with a large enough effect; inconclusive = small, poorly fitted or top-dose-only effect, or another doubt; inactive = no such curve, though single readings can be large; an effect the other way counts as inactive or inconclusive. Potency is the fitted concentration of half-maximal effect.

SMILES	ATXN2 expr inh	Gal4-VP16 FLuc	ATXN viability	TGFb inhibitor	HepG2 viability	RORgamma inh
Cc1ccc(-c2cc(NC(=O)c3ccccc3Cl)on2)cc1	11%	/	i	-23%	-43%	/
COc1cccc(NC(=O)C(=O)NCCc2ccc(F)cc2)c1	26%	?	i	-10%	20µM*	13%
CNC(=S)NNC(=O)c1cc(-c2cccnc2)nc2ccccc12	-5%	16µM*	i	-11%	-13%	7.1µM*
C=C1CC2C(=O)N(Cc3ccccc3)C(C(=O)O)C1N2C(=O)OC(C)(C)C (centres undefined)	/	5%	/	-2%	2%	2%
CC(=O)OC[C@H]1O[C@@H](ON=C(C)C)[C@H](OC(C)=O)[C@@H](OC(C)=O)[C@H]1OC(C)=O	/	-4%[10 µM]	/	/	/	3%[10 µM]
C=CCNC1=C2C[C@@H](C)C[C@H](OC)[C@H](O)[C@@H](C)/C=C(\C)[C@H](OC(N)=O)[C@@H](OC)/C=C/C=C(\C)C(=O)NC(=CC1=O)C2=O	/	-4%[10 µM]	/	/	/	?
COC(=O)[C@H](COC(C)(C)C)NC(=O)O[C@@H]1C(=O)c2cc(Br)ccc2O[C@H]1c1cccc(OC)c1	/	4%	/	/	/	6%
Cc1ccc2[nH]c3c(N4CCN(Cc5ccccc5)CC4)ncnc3c2c1	?	3.5µM*	?	?	7.9µM*	?
Cc1ccc(Cl)cc1N1CCN(C(=O)CCCCCn2c(=O)[nH]c3ccccc3c2=O)CC1	/	/	/	22%	1%	/
C/C(=N/NC(=O)c1cccc(C)c1)c1c(O)cc(C)oc1=O	22%	3.5µM*	i	27%	-3%	?
N#Cc1nc(N2CCCC2)nc(N(c2ccccc2)c2ccccc2)n1	/	/	/	20%	3%	/
CCCCC(=O)Nc1ccccc1C(=O)OCC(=O)c1ccc2c(c1)OCCO2	16%	?	i	-3%	-1%	?
Cc1ccccc1NC(=O)c1ccccc1OCC(=O)Nc1ccc(Br)cc1	/	/	/	?	-2%	/
COc1ccc(NC(=O)COC(=O)Cn2cnc3ccccc32)cc1	-8%	/	i	-9%	-3%	/
CCOc1ccc(NC(=S)Nc2ccc(OCc3ccccc3)cc2)cc1	9%	22µM*	i	8%	18%	?
Cc1ccc2nc(/C=C/c3cccc(F)c3)ccc2c1	38%	-18%	i	-21%	-14%	10µM*
COc1ccc(NCc2nnc(SCC(=O)c3ccc(OC)cc3)o2)cc1	3%	4%	i	21%	-35%	-36%
CSc1cccc(NC(=O)CN2C(=O)c3ccccc3S2(=O)=O)c1	?	13µM*	i	7%	13%	-27%
COc1cccc2c1C(=O)c1c(O)c3c(c(O)c1C2=O)C[C@@](O)(C(=O)CO)C[C@@H]3O[C@H]1C[C@H](N)[C@H](O[C@@H]2CCCCO2)[C@H](C)O1	0.4µM*	/	16µM*	/	/	/
Cc1ccsc1/C=C/c1ccc2ccccc2n1	8%	?	i	-24%	-64%	10µM*
NC(=O)Nc1nc2ccccc2[nH]1	/	2%	/	/	/	2%
CCC1CN(CC(=O)NCc2cc(C)n(C)n2)Cc2cc(OC)ccc2O1 (centres undefined)	/	/	i	/	/	/
COc1ccc(C(=O)NCC(c2cccnc2)N2CCN(c3ccccc3F)CC2)cc1OC (centres undefined)	-9%	/	i	-25%	-26%	/
Cn1c(SC(C(=O)Nc2ccc(F)cc2)c2ccccc2)nc2ccccc21 (centres undefined)	/	?	?	-5%	-5%	11µM*
COc1ccc2sc(-c3ccccc3OC)c(-c3ccc(OCCN4CCOCC4)cc3)c2c1	-6%	/	i	-2%	1%	/
SMILES	ATXN2 expr inh	Gal4-VP16 FLuc	ATXN viability	TGFb inhibitor	HepG2 viability	RORgamma inh
CC(C)N(CC[C@H](c1ccccc1)c1cc(CO)ccc1O)C(C)C	-7%	/	/	/	/	/
C=CCNC(=S)N/N=C/c1ccc(-c2cccc([N+](=O)[O-])c2)o1	-4%	2.5µM*	?	0%	-16%	0.5µM*
O=C(N/N=C/c1ccsc1)c1cc(-c2cccs2)nc2ccccc12	-20%	4.5µM*	?	-3%	-16%	4µM*
Cc1ccc(C)c(C(=O)Cn2ncc(Cl)c(Cl)c2=O)c1	?	?	18µM*	?	-47%	?
Cn1nc(-c2ccc(OCC(=O)Nc3cccnc3)cc2)c2ccccc2c1=O	27%	16µM*	i	2%	-11%	1.8µM*
Cn1nc(C(=O)OCc2ccc(F)cc2)c2ccccc2c1=O	-21%	16%	i	11%	-13%	?
CCC(=O)NC(/C=C/c1ccccc1)c1cc([N+](=O)[O-])c2cccnc2c1O (centres undefined)	/	2µM*	/	/	/	2.2µM*
COc1ccc(NC(=O)N(C)[C@H]2C[C@H]3c4[nH]c5ccc(-c6ccc7c(c6)OCO7)cc5c4CCN3C[C@H]2[C@H](C)O)cc1	16µM*	/	20µM*	?	-83%	/
N#Cc1cc(NC(=O)Nc2nnc(-c3ccncc3)s2)ccc1-c1cn[nH]c1	5%	/	/	/	/	/
Nc1c(C(=O)NCc2ccc3c(c2)OCO3)c2nc3ccccc3nc2n1CCCN1CCOCC1	?	?	i	?	11µM*	16%
Nc1ccc(O)cc1C(=O)OCC(=O)c1ccc(C2CCCCC2)cc1	?	?	?	-28%	-57%	7.1µM*
CC(C)(C)c1ccc(C(=O)N2CCC(C(=O)NCC3CCCO3)CC2)cc1 (centres undefined)	26%	12%	i	7%	-9%	?
CCN(CC)S(=O)(=O)c1ccc2c(c1)N(CC(=O)NCCCN1CCN(c3cc(C)ccc3C)CC1)C(=O)CO2	32µM*	/	16µM*	?	16µM*	/
Cc1ncc2c(c1CNS(=O)(=O)N(C)C)CCN(C(=O)c1ccc(-c3ccc(F)cc3)cc1)C2	/	/	i	/	/	/
Cc1ccc(OCCCC(=O)Nc2ccccc2C(F)(F)F)cc1	-20%	-2%	i	-1%	-23%	12%
CCC(=O)N1c2ccc(S(=O)(=O)N3CCCCCC3)cc2CC1C (centres undefined)	0%	/	i	0%	-7%	/
Cc1cccc(NC(=S)NC2CCCC2)c1	18%	-15%	i	-16%	8%	22%
O=c1c2cc3c(cc2n(Cc2ccccc2)c(=O)n1Cc1nc(-c2ccccc2)no1)OCO3	-13%	/	i	-1%	-16%	/

Assay outcomes (PubChem)
